Test results from the supplement of paper PMC8253809.
“And” between values parts separate entries of the source, which are not always exact repeats. Equal values may be shown once.

System: SUDIPGVI (diffuse intrinsic pontine glioma line)
Assay: growth inhibition (% activity, log2 RLU normalised to DMSO / staurosporine); higher = more growth inhibition
Settings: 33 µM
Summary of the method: (§1)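 Approved drugs were tested in triplicate at a single final concentration of about 33 μM for 7 days at 37 °C, 5% CO2, on pHGG cell lines and H9-derived neural stem cells. Readout was CellTiter-Glo luminescence, log2-transformed and scaled per plate to % activity between solvent and positive control wells. The median over replicates gives the growth-inhibition value.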

SMILES | growth inhibition
N=C(N)c1ccc(OCCCCCOc2ccc(C(=N)N)cc2)cc1 | 44.2%
Cc1c(-c2ccccc2)oc2c(C(=O)OCCN3CCCCC3)cccc2c1=O | -3.08%
O=P(O)(O)C(Cl)(Cl)P(=O)(O)O | 2.08%
CCOC(=O)c1c(CSc2ccccc2)n(C)c2cc(Br)c(O)c(CN(C)C)c12 | -8.38%
O=C(O)c1cc(=O)c2ccccc2o1 | 2.48%
O=C(Nc1cccc2c(=O)cc(-c3nnn[nH]3)oc12)c1ccc(OCCCCc2ccccc2)cc1 | 1.62%
CC(C(=O)O)c1cccc(Oc2ccccc2)c1 (stereo not drawn) | 3.45% and 0.152%
CC(C[N+](C)(C)C)OC(N)=O (stereo not drawn) | -2.52%
CC1(C)O[C@@H]2C[C@H]3[C@@H]4C[C@H](F)C5=CC(=O)C=C[C@]5(C)[C@@]4(F)[C@@H](O)C[C@]3(C)[C@]2(C(=O)CO)O1 | 3.97%
CC(=O)OCC(=O)[C@@]1(O)CC[C@H]2[C@@H]3CCC4=CC(=O)CC[C@]4(C)[C@H]3C(=O)C[C@@]21C | -7.69%
C[C@@]12C[C@@]3(O)O[C@@H](O1)[C@]1(COC(=O)c4ccccc4)[C@H]3C[C@@]12O[C@@H]1O[C@H](CO)[C@@H](O)[C@H](O)[C@H]1O | 0.677%
Cc1ccc(-n2[nH]c(C)c(N=Nc3cccc(-c4cccc(C(=O)O)c4)c3O)c2=O)cc1C | -2.5%
CCOC(=O)c1ccc(C#Cc2ccc3c(c2)C(C)(C)CCS3)nc1 | 4.1%
CN1C(C(=O)Nc2ccccn2)=C(O)c2sc(Cl)cc2S1(=O)=O | -0.634%
CC[C@H]1OC(=O)[C@H](C)[C@@H](O[C@H]2C[C@@](C)(OC)[C@@H](O)[C@H](C)O2)[C@H](C)[C@@H](O[C@@H]2O[C@H](C)C[C@H](N(C)C)[C@H]2O)[C@](C)(O)C[C@@H](C)C(=O)[C@H](C)[C@@H](O)[C@]1(C)O | 2.66%
Clc1ccccc1CN1CCc2sccc2C1 | 3.23%
CC(C)OC(=O)C(C)(C)Oc1ccc(C(=O)c2ccc(Cl)cc2)cc1 | 2.08%
Clc1ccc(C(c2ccccc2Cl)C(Cl)Cl)cc1 (stereo not drawn) | -1.05%
C=CCNC(N)=S | -2.19%
Clc1cccc(Cl)c1NC1=NCCN1 | -1.83%

SMILES | growth inhibition
CC(C)(C)CC(C)(C)c1ccc(OCCOCC[N+](C)(C)Cc2ccccc2)cc1 | 64.5%
CN(C)CCCN1c2ccccc2CCc2ccc(Cl)cc21 | 3.07%
O=C(NCCN1CCOCC1)c1ccc(Cl)cc1 | -1.17%
Cc1onc(-c2c(Cl)cccc2Cl)c1C(=O)N[C@@H]1C(=O)N2[C@@H]1SC(C)(C)[C@@H]2C(=O)O | 2.27%
C[C@](N)(Cc1ccc(O)c(O)c1)C(=O)O | 1.41%
CN(C)CCCC1(c2ccc(F)cc2)OCc2cc(C#N)ccc21 (stereo not drawn) | 1.71%
CNCCC(Oc1ccc(C(F)(F)F)cc1)c1ccccc1 (stereo not drawn) | 0.57%
O=C([O-])C(O)[C@H](O)[C@@H](O)[C@H](O)[C@H](O)CO.O=C([O-])C(O)[C@H](O)[C@@H](O)[C@H](O)[C@H](O)CO.[Ca+2] (stereo partly drawn) | 2.72%
Cc1c(C(=O)NN2CCCCC2)nn(-c2ccc(Cl)cc2Cl)c1-c1ccc(Cl)cc1 | -7.47%
CC(=O)N1CCN(c2ccc(OCC3COC(Cn4ccnc4)(c4ccc(Cl)cc4Cl)O3)cc2)CC1 (stereo not drawn) | 7%
CC(C)(Oc1ccc(CCNC(=O)c2ccc(Cl)cc2)cc1)C(=O)O | 2.49%
O=C1[C@@H]2[C@H]3CC[C@H](C3)[C@@H]2C(=O)N1C[C@@H]1CCCC[C@H]1CN1CCN(c2nsc3ccccc23)CC1 | 0.346%
CC(C)(Oc1ccc(Cl)cc1)C(=O)O | -0.459%
Cc1cc(C)nc(NS(=O)(=O)c2ccc(N)cc2)n1 | -1.67%
Cc1cnc(NC(=O)C2=C(O)c3ccccc3S(=O)(=O)N2C)s1 | 1.38%
CNC(=O)c1ccc(N2C(=S)N(c3ccc(C#N)c(C(F)(F)F)c3)C(=O)C2(C)C)cc1F | -1.51%
COc1cc2c(cc1Cc1cccc(Cl)c1F)c(=O)c(C(=O)O)cn2[C@H](CO)C(C)C | 1.61%
C=C1CC[C@H](O)C/C1=C/C=C1\CCC[C@]2(C)[C@@H]([C@H](C)/C=C/[C@H](C)C(C)C)CC[C@@H]12 | 4.49%
CC(C)(C)c1ccc(C(O)CCCN2CCC(C(O)(c3ccccc3)c3ccccc3)CC2)cc1 (stereo not drawn) | -2.2%

System: SUDIPGXIII (diffuse intrinsic pontine glioma line)
Assay: as above
Settings: 33 µM
Summary of the method: as §1

SMILES | growth inhibition
N=C(N)c1ccc(OCCCCCOc2ccc(C(=N)N)cc2)cc1 | 16.5%
Cc1c(-c2ccccc2)oc2c(C(=O)OCCN3CCCCC3)cccc2c1=O | -2.91%
O=P(O)(O)C(Cl)(Cl)P(=O)(O)O | -0.0137%
CCOC(=O)c1c(CSc2ccccc2)n(C)c2cc(Br)c(O)c(CN(C)C)c12 | 3.61%
O=C(O)c1cc(=O)c2ccccc2o1 | 0.672%
O=C(Nc1cccc2c(=O)cc(-c3nnn[nH]3)oc12)c1ccc(OCCCCc2ccccc2)cc1 | 2.22%
CC(C(=O)O)c1cccc(Oc2ccccc2)c1 (stereo not drawn) | 0.892% and 1.49%
CC(C[N+](C)(C)C)OC(N)=O (stereo not drawn) | 0.126%
CC1(C)O[C@@H]2C[C@H]3[C@@H]4C[C@H](F)C5=CC(=O)C=C[C@]5(C)[C@@]4(F)[C@@H](O)C[C@]3(C)[C@]2(C(=O)CO)O1 | -0.393%
CC(=O)OCC(=O)[C@@]1(O)CC[C@H]2[C@@H]3CCC4=CC(=O)CC[C@]4(C)[C@H]3C(=O)C[C@@]21C | -0.171%
C[C@@]12C[C@@]3(O)O[C@@H](O1)[C@]1(COC(=O)c4ccccc4)[C@H]3C[C@@]12O[C@@H]1O[C@H](CO)[C@@H](O)[C@H](O)[C@H]1O | -13.1%
Cc1ccc(-n2[nH]c(C)c(N=Nc3cccc(-c4cccc(C(=O)O)c4)c3O)c2=O)cc1C | 1.95%
CCOC(=O)c1ccc(C#Cc2ccc3c(c2)C(C)(C)CCS3)nc1 | 1.82%
CN1C(C(=O)Nc2ccccn2)=C(O)c2sc(Cl)cc2S1(=O)=O | 2.15%
CC[C@H]1OC(=O)[C@H](C)[C@@H](O[C@H]2C[C@@](C)(OC)[C@@H](O)[C@H](C)O2)[C@H](C)[C@@H](O[C@@H]2O[C@H](C)C[C@H](N(C)C)[C@H]2O)[C@](C)(O)C[C@@H](C)C(=O)[C@H](C)[C@@H](O)[C@]1(C)O | -1.2%
Clc1ccccc1CN1CCc2sccc2C1 | 1.33%
CC(C)OC(=O)C(C)(C)Oc1ccc(C(=O)c2ccc(Cl)cc2)cc1 | 0.0771%
Clc1ccc(C(c2ccccc2Cl)C(Cl)Cl)cc1 (stereo not drawn) | 1.43%
C=CCNC(N)=S | -0.232%
Clc1cccc(Cl)c1NC1=NCCN1 | -1.09%

SMILES | growth inhibition
CC(C)(C)CC(C)(C)c1ccc(OCCOCC[N+](C)(C)Cc2ccccc2)cc1 | 73.4%
CN(C)CCCN1c2ccccc2CCc2ccc(Cl)cc21 | 3.28%
O=C(NCCN1CCOCC1)c1ccc(Cl)cc1 | 0.934%
Cc1onc(-c2c(Cl)cccc2Cl)c1C(=O)N[C@@H]1C(=O)N2[C@@H]1SC(C)(C)[C@@H]2C(=O)O | -0.796%
C[C@](N)(Cc1ccc(O)c(O)c1)C(=O)O | -0.739%
CN(C)CCCC1(c2ccc(F)cc2)OCc2cc(C#N)ccc21 (stereo not drawn) | 0.506%
CNCCC(Oc1ccc(C(F)(F)F)cc1)c1ccccc1 (stereo not drawn) | 2.42%
O=C([O-])C(O)[C@H](O)[C@@H](O)[C@H](O)[C@H](O)CO.O=C([O-])C(O)[C@H](O)[C@@H](O)[C@H](O)[C@H](O)CO.[Ca+2] (stereo partly drawn) | -0.395%
Cc1c(C(=O)NN2CCCCC2)nn(-c2ccc(Cl)cc2Cl)c1-c1ccc(Cl)cc1 | 3.18%
CC(=O)N1CCN(c2ccc(OCC3COC(Cn4ccnc4)(c4ccc(Cl)cc4Cl)O3)cc2)CC1 (stereo not drawn) | 12%
CC(C)(Oc1ccc(CCNC(=O)c2ccc(Cl)cc2)cc1)C(=O)O | -16.6%
O=C1[C@@H]2[C@H]3CC[C@H](C3)[C@@H]2C(=O)N1C[C@@H]1CCCC[C@H]1CN1CCN(c2nsc3ccccc23)CC1 | 2.16%
CC(C)(Oc1ccc(Cl)cc1)C(=O)O | -0.393%
Cc1cc(C)nc(NS(=O)(=O)c2ccc(N)cc2)n1 | 0.778%
Cc1cnc(NC(=O)C2=C(O)c3ccccc3S(=O)(=O)N2C)s1 | -0.269%
CNC(=O)c1ccc(N2C(=S)N(c3ccc(C#N)c(C(F)(F)F)c3)C(=O)C2(C)C)cc1F | 1.86%
COc1cc2c(cc1Cc1cccc(Cl)c1F)c(=O)c(C(=O)O)cn2[C@H](CO)C(C)C | 5.02%
C=C1CC[C@H](O)C/C1=C/C=C1\CCC[C@]2(C)[C@@H]([C@H](C)/C=C/[C@H](C)C(C)C)CC[C@@H]12 | 0.866%
CC(C)(C)c1ccc(C(O)CCCN2CCC(C(O)(c3ccccc3)c3ccccc3)CC2)cc1 (stereo not drawn) | -0.826%
